Compounds with a hit are over-represented: about 2.4% of the library has one in this group of screens.
Nrf2 inh – Nrf2 pathway inhibition. A549 ARE-Fluc reporter, luciferase luminescence, 18-24 h. 360,000 tested, 2.1% active. Potency, µM (top dose mostly 46 µM), inactives show top-dose activity change, negative = inhibition, hits mostly inhibitors; note: % is set by controls: 0 for no effect and ±100 for the full control effect; nearly all actives have a fitted effect of over 60% in size
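Two sequential reads on A549 ARE_Fluc cells exposed to compound for 18-24 h: a CellTiter-Fluor fluorescence read for viability, then a luciferase luminescence read for Nrf2/ARE activity.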
Epigenetic derep – epigenetic control regulation, reporter derepression; Potency, µM (titrated, usually from 53.9 µM), inactives show top-dose GFP activation, most hits filed as activators; 280,000 tested, 0.2% active; murine LDR cells, GFP reporter derepression, 30 h; AID 1865; note: % of control where 0% means no effect; nearly all actives have a fitted effect of over 60% in size
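Murine LDR cells carrying a silenced, genomically integrated CMV-driven GFP reporter were exposed to compound for 30 hours at 37 C. After PBS washes, GFP-positive cells (20–120 um objects) were counted by laser-scanning microplate cytometry.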
PINK1 expr mod – PINK1 expression modulation | PINK1 immunofluorescence, high-content cytometry, 24 h | Potency, µM (series often up to 76.6 µM), for inactives: at the top dose activation (PINK1 increase), usual class: activators | 410,000 tested, 0.2% active; active = well fitted activation curve with a large enough effect; inconclusive = small, poorly fitted or top-dose-only effect; cell line not stated here; note: % of control where 0% means no effect; nearly all actives have a fitted effect of over 65% in size
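Stable cell line treated 24 h with compounds at 5 concentrations (CCCP controls), then fixed and immunostained for PINK1 plus nuclear and cell stains; PINK1 immunofluorescence quantified by laser-scanning microplate cytometry.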
A549 viability – kills or reduces viability of A549 cells in Nrf2 counter-screen; A549 ARE-Fluc cells, CellTiter-Fluor viability, 18-24 h; Potency, µM (series often up to 46 µM), without a hit: top-dose activity change, negative = cytotoxicity, hits mostly inhibitors; 390,000 tested, 0.16% active; AID 504648; note: % is set by controls: 0 for no effect and ±100 for the full control effect
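A549 ARE-Fluc cells in 5% FBS OPTI-MEM, 5000 cells/well, rested 2 h then exposed to compounds in concentration-response for 18-24 h at 37 °C. Viability by CellTiter-Fluor fluorescence (Ex 405/Em 525) after 30 min; luciferase luminescence (BugLite, 15 min, RT) read afterwards.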
Nrf2 activator – Nrf2 pathway activation; 410,000 tested, 0.31% active; AREc32 ARE-luciferase reporter (MCF7-derived line), luminescence, 24 h; AID 624171; Potency, µM (top dose mostly 46.1 µM), for the others: top-dose activation, usual class: activators; note: % of control where 0% means no effect; nearly all actives have a fitted effect of over 65% in size
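Nrf2 activation is followed as ARE-luciferase induction in the AREc32 line after one day of compound treatment; luminescence is read with Steady-Glo.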
* = called active by the depositor; ? = inconclusive; · = not tested or not shown; [ ] = dose if it differs, or a comment. Unless noted, calls come from the whole dose curve; as a rule, active = well fitted curve in the direction sought with a large enough effect; inconclusive = small, poorly fitted or top-dose-only effect, or another doubt; inactive = no such curve, though single readings can be large; an effect the other way counts as inactive or inconclusive. Potency is the fitted concentration of half-maximal effect.

SMILES	Nrf2 inh	Epigenetic derep	PINK1 expr mod	A549 viability	Nrf2 activator
COC(=O)[C@@H]1C[C@H](OC(C)=O)C(=O)[C@H]2[C@@]1(C)CC[C@H]1C(=O)O[C@H](c3ccoc3)C[C@]21C	·	0.6%	·	·	·
CC1=CC2/C=C(\C)CCC(O)C(O)/C=C/C(=O)C23C(=O)NC(CC(C)C)C3C1C (stereo not drawn)	14.6µM*	1.2%	-1.3%	16.4µM*	?
N=c1c2c(n(Cc3ccc(Cl)cc3Cl)c3c1CCC3)CCCC2	13µM*	-1.1%	?	?	6.6%
CCOC(=O)[C@]12Cc3cc(C)ccc3[C@H]1N(Cc1ccccc1)C(=O)c1ccccc12	23.1µM*	·	0.1%	?	-1.0%
CCCCC/C=C\C/C=C\C/C=C\CCCCC(=O)NCCO	·	-1.1%	·	·	·
Cc1ccc2oc(=O)c(-c3nc4ccc(C)cc4[nH]3)cc2c1	·	15.8µM*	10.9%	-17.0%	8.0%
CC(C)(C)c1nc(N2CCN(C(=O)c3ccco3)CC2)c2nnn(Cc3ccccc3Cl)c2n1	18.4µM*	3.2%	5.7%	2.3%	0.7%
O=[N+]([O-])/C=C/c1c(Cl)cccc1Cl	-25.6%	·	-7.2%	-6.1%	14.1µM*
CC1N(C)c2cc(NC(=O)c3ccco3)c(P(=O)(Nc3ccc([N+](=O)[O-])cc3)N3CCOCC3)cc2C1(C)C (stereo not drawn)	16.4µM*	-1.3%	-0.9%	20.6µM*	3.8%
CC[n+]1c(/C=C/C=C/c2ccc(N(C)C)cc2)sc2ccccc21	?	0.0%	-0.1%	-25.4%	-0.4%
Cc1cccc(C(=O)Nc2nnc(SCC(=O)NCc3ccco3)s2)c1	8.9%	·	-0.5%	2.0%	3.16µM*
O=C(c1ccc2c(c1)N(Cc1c(F)cccc1Cl)C(=O)c1ccccc1S2)N1CCC2(CC1)OCCO2	20.6µM*	-1.3%	-1.2%	?	-0.3%
CCN1/C(=C\C=C\C2=[N+](CC)c3ccccc3C2(C)C)C(C)(C)c2ccccc21	0.651µM*	-2.7%	-1.7%	5.17µM*	-4.3%
COC(=O)C1=C(c2ccc(F)cc2OCc2ccccc2)C[C@@H]2CC[C@H]1N2C(=O)NCCc1ccc(F)cc1	18.4µM*	·	-0.1%	?	-1.5%
CCc1ccccc1NC(=O)C(CC)Oc1ccccc1-c1nnc(-c2ccccc2)o1 (stereo not drawn)	?	0.0%	6.0%	-22.7%	-0.6%
O=C(Oc1ccc([N+](=O)[O-])cc1)N1CCN(/[N+]([O-])=N/Oc2ccc([N+](=O)[O-])cc2[N+](=O)[O-])CC1	·	·	-1.1%	·	·
CN(C)c1ccc(/C=C/c2cc[n+](C)c3ccccc23)cc1	8.2µM*	-1.3%	25.1µM*	16.4µM*	-1.2%
Fc1ccc(N2CCN(c3ncnc4c3nc3n4CCCCC3)CC2)cc1	8.2µM*	-1.2%	1.6%	1.0%	-0.6%
Cn1c(O)c(C=NCc2cccs2)c(=O)n(C)c1=O	-3.1%	-0.3%	·	4.3%	6.7%
COc1ccccc1OCCCn1cc(C(C)=O)c2ccccc21	?	1.0%	-0.1%	0.4%	3.1%
COc1cccc(C(=O)N/N=C(/c2ccccc2)c2ccccn2)c1	10µM*	0.0%	3.3%	?	-0.4%
CCCc1cc(N2CCN(c3ccc(OC)cc3)CC2)n2cnnc2n1	11.6µM*	0.2%	-1.0%	-17.9%	-1.2%
Nc1ncnc2c1ncn2[C@@H]1O[C@H](COP(=O)(O)OP(=O)(O)OP(=O)(O)O)[C@H]2OC3(O[C@H]21)C([N+](=O)[O-])=CC(=[N+]([O-])[O-])C=C3[N+](=O)[O-] (stereo partly drawn)	·	2.8%	·	·	·
COC(=O)C1=C(c2ccc(F)cc2OCc2ccccc2)C[C@@H]2CC[C@H]1N2C(=O)NCCOc1ccccc1	?	·	0.9%	-18.6%	-1.1%
C[N+](C)(C)CC1CCCc2ccccc2C1=O (stereo not drawn)	9.6%	·	-1.7%	-3.4%	20.5%
SMILES	Nrf2 inh	Epigenetic derep	PINK1 expr mod	A549 viability	Nrf2 activator
CCOc1ccc(CN(CCc2ccc3c(c2)OCO3)Cc2cc(OC)ccc2O)cc1	9.4%	2.8%	-0.8%	2.7%	6.1%
C[C@@H]1O[C@@H](O[C@@H]2C=C3CC[C@@H]4C(CC[C@]5(C)[C@@H](c6ccc(=O)oc6)CC[C@]45O)[C@@]3(C)CC2)[C@H](O)[C@H](O)[C@H]1O (stereo partly drawn)	0.0231µM*	·	-0.2%	?	-3.2%
CC(=O)NCC(N)C(=O)c1ccc(C)cc1 (stereo not drawn)	·	·	-0.1%	·	·
CCN(CC)C(=O)c1ccc(NC(=O)CCn2nc(-c3ccc(C)cc3)c3ccccc3c2=O)cc1	18.4µM*	-1.0%	0.2%	-22.1%	0.6%
CCCOP(=O)(OCCC)c1nc(-c2ccccc2)oc1NCc1ccccc1	18.4µM*	3.0%	0.3%	?	6.7%
Cc1ccccc1NC(=NCCCN1CC1)Nc1ccccc1C	-19.0%	·	-3.7%	13µM*	-0.4%
CC(C)(C)c1cc([N+](=O)[O-])cc(C(C)(C)C)c1O	18.4µM*	-2.1%	5.01µM*	?	0.0%
CCCCC/C=C\C/C=C\C/C=C\C/C=C\CCCC(=O)NCCCl	·	2.2%	·	·	·
CCn1nc(C)c(CN2CCCC(C(=O)c3cccc(OC(C)C)c3)C2)c1C (stereo not drawn)	10.3µM*	-1.5%	-0.7%	0.0%	0.0%
COc1ccc(C(=O)C2CCCN(Cc3cnc(C)s3)C2)c(OC)c1 (stereo not drawn)	20.6µM*	-0.1%	-1.2%	-7.1%	5.1%
Cc1ccc(-c2nnc(Nc3ccc(OC(F)(F)Cl)cc3)c3ccccc23)cc1S(=O)(=O)NC(C)(C)CO	?	4.3%	-0.1%	-20.2%	-2.3%
CN(N=O)c1ccc(O)c(O)c1	·	-1.2%	·	·	·
Nc1c(C(=O)OC2CCCCC2)c2nc3ccccc3nc2n1CC1CCCO1 (stereo not drawn)	23.1µM*	-1.0%	4.0%[38.3 µM]	-19.5%	-0.1%
CC(O)C1C=CC=CC(=O)OC2CC3OC4C5OC5(C)CCC4(COC(=O)C4OC4(C)C(O)CO1)C2(C)C31CO1 (stereo not drawn)	0.231µM*	·	-6.6%	·	-0.8%
COc1ccc(CCNC(=O)c2cnc3sc(N4CCCCCC4)nn3c2=O)cc1	?	2.7%	0.6%	-8.4%	0.9%
O=C(NCc1ccc(Cl)cc1)C1CCN(C(=O)c2cnn(-c3ccccc3)c2-n2cccc2)CC1	?	-1.2%	-0.5%	-19.7%	6.7%
COc1ccc(N2CCN(Cc3nc4ccccc4[nH]3)CC2)cc1	0.5%	·	-1.5%	2.8%	2.8%
COc1ccc(-[n+]2c(-c3ccccc3)cc(-c3ccccc3)cc2-c2ccccc2)cc1	?	·	15.8µM*	?	-0.5%
Cc1nn(Cc2ccc(Cl)cc2Cl)c(Cl)c1C(=O)O	11.9%	-1.5%	-2.1%	21.9%	4.8%
COC(=O)C1=C(c2ccc(F)cc2OCc2ccccc2)C[C@@H]2CC[C@H]1N2C(=O)NCCOc1ccc(OC)cc1	23.1µM*	·	0.0%	-11.9%	-1.6%
COC(=O)C1=C(c2ccc(F)cc2OCc2ccccc2)C[C@@H]2CC[C@H]1N2C(=O)NCc1ccc(OC)cc1	?	·	-0.4%	-17.5%	0.4%

Assay outcomes from PubChem.
